# Reference: article PMC11062922 (Nature Chemical Biology, 2023)
# Where two headings read alike, the source gives them in different places.
# Key:
# Set-up in all cases: species or system human, MV4-11 + K-562 + COLO205 + SK-N-BE2 + OVCAR-8
# [1] = test system: GSK3A; details: read-out: apparent Kd, n = 1
# [2] = test system: GSK3B; details: read-out: apparent Kd, n = 1
# [3] = test system: HSP90B1; details: read-out: apparent Kd, n = 1
# [4] = test system: ILK; details: read-out: apparent Kd; compound concentrations:100 nM and 1000 nM (sheet 'Samples'); n = 1
# [5] = test system: PRKCA; details: read-out: apparent Kd; compound concentrations:100 nM and 1000 nM (sheet 'Samples'); n = 1
# [6] = test system: PRKCB; details: read-out: apparent Kd; compound concentrations: 100 nM and 1000 nM (sheet 'Samples'), CATDS: 0.217434450418582; n = 1
# [7] = test system: PRKCD; details: read-out: apparent Kd; compound concentrations:100 nM and 1000 nM (sheet 'Samples'); n = 1
# [8] = test system: RPS6KA6; details: read-out: apparent Kd; compound concentrations:100 nM and 1000 nM (sheet 'Samples'); n = 1
# [9] = test system: RPS6KB1; details: read-out: apparent Kd; compound concentrations:100 nM and 1000 nM (sheet 'Samples'); n = 1
# [10] = test system: SLK; details: read-out: apparent Kd; compound concentrations:100 nM and 1000 nM (sheet 'Samples'); n = 1
# [11] = test system: PIK3CA; details: read-out: apparent Kd; compound concentrations: 100 nM and 1000 nM (sheet 'Samples'), CATDS: 0.37756355389393098; n = 1
# [12] = test system: PIK3CD; details: read-out: apparent Kd, n = 1
# [13] = test system: PIM2; details: read-out: apparent Kd; compound concentrations: 100 nM and 1000 nM (sheet 'Samples'), CATDS: 0.17072245355379401; n = 1
# [14] = test system: MAPKAPK2; details: read-out: apparent Kd; compound concentrations:100 nM and 1000 nM (sheet 'Samples'); n = 1
# [15] = test system: MDN1; details: read-out: apparent Kd; compound concentrations:100 nM and 1000 nM (sheet 'Samples'); n = 1
# [16] = test system: MYLK3; details: read-out: apparent Kd; compound concentrations:100 nM and 1000 nM (sheet 'Samples'); n = 1
# [17] = test system: NQO2; details: read-out: apparent Kd; compound concentrations:100 nM and 1000 nM (sheet 'Samples'); n = 1
# [18] = test system: SMC4; details: read-out: apparent Kd; compound concentrations:100 nM and 1000 nM (sheet 'Samples'); n = 1
# [19] = test system: TAOK3; details: read-out: apparent Kd; compound concentrations:100 nM and 1000 nM (sheet 'Samples'); n = 1
# [20] = test system: IARS; details: read-out: apparent Kd; compound concentrations: 100 nM and 1000 nM (sheet 'Samples'), CATDS: 0.48101189655770898; n = 1
# [21] = test system: RIOK2; details: read-out: apparent Kd; compound concentrations: 100 nM and 1000 nM (sheet 'Samples'), CATDS: 0.52054883723006395; n = 1
# [22] = compound concentrations:100 nM and 1000 nM (sheet 'Samples')
structure (smiles),measurement,setting,value
COc1cccc(C2=C(Nc3ccc(Cl)c(C(=O)O)c3)C(=O)NC2=O)c1 [SB-390769],potency estimated from few doses,[1]; [22],323 nM
same,potency estimated from few doses,[2]; [22],644 nM
COc1cccc(C2=C(c3cn(C)c4ccccc34)C(=O)NC2=O)c1 [RO0318649-000],potency estimated from few doses,[1]; [22],802 nM
same,potency estimated from few doses,"[2]; compound concentrations: 100 nM and 1000 nM (sheet 'Samples'), CATDS: 0.44424601969869798",1340 nM
COC(=O)Nc1nc2cc(Oc3ccc(NC(=O)Nc4cc(C(F)(F)F)ccc4Cl)cc3)ccc2[nH]1.Cl [GW697465A],potency estimated from few doses,[3]; [22],1220 nM
same,potency estimated from few doses,[4],2220 nM
C[C@@H]1CCCCN1c1cc(-c2ccc3c(N)n[nH]c3c2)nc(N)n1 [GSK2258759A],potency estimated from few doses,[3]; [22],968 nM
O=C(Nc1n[nH]c2nc(-c3cccs3)c(Br)cc12)C1CC1 [SB-735297],potency estimated from few doses,[1]; [22],1290 nM
Cn1cc(C2=C(c3c4n(c5ccccc35)CCC(CN)CC4)C(=O)NC2=O)c2ccccc21 (stereo not drawn) [RO0319371-000],potency estimated from few doses,[1]; [22],608 nM
same,potency estimated from few doses,[2]; [22],504 nM
same,potency estimated from few doses,[5],22.2 nM
same,potency estimated from few doses,[6],52.3 nM
same,potency estimated from few doses,[7],31.6 nM
same,potency estimated from few doses,[8],342 nM
same,potency estimated from few doses,[9],306 nM
same,potency estimated from few doses,[10],2120 nM
Cc1nnc(-c2ccc3occ(-c4ccc(S(C)=O)cc4)c3c2)[nH]1 (stereo not drawn) [TPKI-85],potency estimated from few doses,[1]; [22],339 nM
same,potency estimated from few doses,"[2]; compound concentrations: 100 nM and 1000 nM (sheet 'Samples'), CATDS: 0.41063798470662799",861 nM
Cn1cc(C2=C(c3cccc(OCC(O)CO)c3)C(=O)NC2=O)c2ccccc21 (stereo not drawn) [RO5198354-000],potency estimated from few doses,"[1]; compound concentrations: 100 nM and 1000 nM (sheet 'Samples'), CATDS: 0.57799072500507098",370 nM
same,potency estimated from few doses,"[2]; compound concentrations: 100 nM and 1000 nM (sheet 'Samples'), CATDS: 0.44055416886874998",644 nM
COc1ccc(Nc2nccc(N3CCC(NC(=O)c4cc5ccccc5s4)C3)n2)cc1 (stereo not drawn) [GSK1379738A],potency estimated from few doses,"[3]; compound concentrations: 100 nM and 1000 nM (sheet 'Samples'), CATDS: 0.19171870490815801",1350 nM
same,potency estimated from few doses,[11],248 nM
same,potency estimated from few doses,"[12]; compound concentrations: 100 nM and 1000 nM (sheet 'Samples'), CATDS: 0.43898083182903402",190 nM
same,potency estimated from few doses,[13],2150 nM
Cn1cc(C2=C(c3c4n(c5ccccc35)CCN(C(N)=S)C4)C(=O)NC2=O)c2ccccc21 [RO0319377-000],potency estimated from few doses,[1]; [22],427 nM
same,potency estimated from few doses,"[2]; compound concentrations: 100 nM and 1000 nM (sheet 'Samples'), CATDS: 0.32462654335000002",259 nM
same,potency estimated from few doses,[14],1830 nM
same,potency estimated from few doses,[15],1470 nM
same,potency estimated from few doses,[16],1640 nM
same,potency estimated from few doses,[17],1550 nM
same,potency estimated from few doses,[18],2130 nM
COc1ccc(C2=C(Nc3cccc(C(=O)O)c3)C(=O)NC2=O)cc1 [SB-390765],potency estimated from few doses,[1]; [22],82.8 nM
COc1cccc(C2=C(Nc3cc(Cl)c(O)c(Cl)c3)C(=O)NC2=O)c1 [SB-390767],potency estimated from few doses,[1]; [22],528 nM
same,potency estimated from few doses,[2]; [22],1090 nM
same,potency estimated from few doses,[12]; [22],191 nM
same,potency estimated from few doses,[19],1110 nM
Cl.Cn1cc(C2=C(c3ccc(N)cc3)C(=O)NC2=O)c2ccccc21 [RO0317373-001],potency estimated from few doses,"[1]; compound concentrations: 100 nM and 1000 nM (sheet 'Samples'), CATDS: 1",866 nM
CS(=O)(=O)CCNCc1ccc(-c2ccc3ncnc(Nc4ccc(OCc5ccccc5)c(C(F)(F)F)c4)c3c2)o1.Cl [GW574782A],potency estimated from few doses,[20],1950 nM
same,potency estimated from few doses,[21],1670 nM
